# From PubChem BioAssay (NCATS)
# Values joined by “and” are separate entries in the source; they are usually repeats but may differ in a detail not shown here. Identical values can stand only once. Results filed as inconclusive are left out. Active and inactive are the calls of the source. Calls follow the shape of the dose curve; as a rule, active = well fitted inhibition curve with a large enough effect; inconclusive = small, poorly fitted or top-dose-only effect; inactive = flat fitted curve, though single readings scatter. Where a SMILES comes first, the peptide text is derived from it. Bridges are numbered along the chain shown (N, C = ends). [ ]: non-standard residue; d: D form. The star is where a group is joined. X2 = CC[C@H](C)CCCCC(=O)*; Dab = NCC[C@H](N)C(=O)O
# Test system: KB-3-1
# Experiment: Cytotoxic Profiling of Annotated Libraries Using Quantitative High-Throughput Screening (AID 1296008); also: nearly all actives have a fitted effect of over 60% in size
# Conditions: Five cell lines viability, CellTiter-Glo ATP luminescence, 48-72 h; max response: stronger effect = lower value
# Procedure, shortened: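 Cells exposed to compounds for 48 or 72 hr at 37 degrees Celsius. Viability read as ATP-coupled luminescence with CellTiter-Glo after 10 min at room temperature.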
# % is scaled to controls: 0 for no effect and ±100 for the full control effect; potency is read from the fitted curve at half-maximal effect.
SMILES,max response,Potency
CCCCCCCCCC(=O)O,-12.8% (inactive),
CC(C)NC(=O)N1CC[C@H](N=C2Nc3cc(F)ccc3N(CC(F)F)c3ccc(Cl)cc32)C1,-1.78% (inactive),
CCOC(=O)Nc1ccc2c(c1)N(C(=O)CN(C)C)c1ccccc1CC2,-13.4% (inactive),
CCCCOC(=O)C(=O)Nc1cccc(-c2nn[nH]n2)c1,-17% (inactive),
CCCCCCCCCCCCCCCC(=O)O[C@@H]1CC(C)=C(/C=C/C(C)=C/C=C/C(C)=C/C=C/C=C(C)/C=C/C=C(C)/C=C/C2=C(C)C[C@@H](OC(=O)CCCCCCCCCCCCCCC)CC2(C)C)C(C)(C)C1,-27.5% (inactive),
Cc1c(O)cc2c(c1C)O[C@](C)(CCC[C@H](C)CCC[C@H](C)CCCC(C)C)CC2,-6.57% (inactive),
CCCC(CCC)C(N)=O,-11% (inactive),
C/C=C1\NC(=O)[C@H]2CSSCC/C=C/[C@H](CC(=O)N[C@H](C(C)C)C(=O)N2)OC(=O)C(C(C)C)NC1=O (some centres not stated),,0.0092 µM (active)
COc1ccc(CCNCC(O)COc2cccc(C)c2)cc1OC (configuration not stated),-6.7% (inactive),
OCC(O)COc1ccc(Cl)cc1 (configuration not stated),-9.74% (inactive),
CCC(C)[C@H]1O[C@]2(C=C[C@@H]1C)C[C@@H]1C[C@@H](C/C=C(\C)[C@@H](O[C@H]3C[C@H](OC)[C@@H](O[C@H]4C[C@H](OC)[C@H](NC(C)=O)[C@H](C)O4)[C@H](C)O3)[C@@H](C)/C=C/C=C3\CO[C@@H]4[C@H](O)C(C)=C[C@@H](C(=O)O1)[C@]34O)O2 (some centres not stated),,9.2 µM (active)
CC1=C(C(=O)OCCN(Cc2ccccc2)c2ccccc2)C(c2cccc([N+](=O)[O-])c2)C(P2(=O)OCC(C)(C)CO2)=C(C)N1 (configuration not stated),26.8% (inactive),
C[N+](C)(CCCCCC[N+](C)(C)C1c2ccccc2-c2ccccc21)C1c2ccccc2-c2ccccc21,-17.2% (inactive),
NCCC[C@H](N)C(=O)O,-6.2% (inactive),
O=C(Nc1ccc(/C=C/c2ccc(NC(=O)c3cc(S(=O)(=O)O)c4cccnc4c3O)cc2S(=O)(=O)O)c(S(=O)(=O)O)c1)c1cc(S(=O)(=O)O)c2cccnc2c1O,0.4% (inactive),
COC(=O)C[C@](O)(CCCC(C)(C)O)C(=O)O[C@@H]1C(OC)=CC23CCCN2CCc2cc4c(cc2[C@H]13)OCO4 (some centres not stated),,0.058 µM (active)
Cc1ccc(/C(=C\CN2CCCC2)c2cccc(/C=C/C(=O)O)n2)cc1,-13.8% (inactive),
CCCC1([C@H](O)C/C=C/[C@H]2[C@H](O)CC(=O)[C@@H]2CCCCCCC(=O)OC)CCC1,-18.2% (inactive),
CCC(=O)O,-11.1% (inactive),
CO[C@H]1C[C@H](O[C@H]2[C@H](C)O[C@@H](O[C@@H]3/C(C)=C/C[C@@H]4C[C@@H](C[C@]5(C=C[C@H](C)[C@@H](C6CCCCC6)O5)O4)OC(=O)[C@@H]4C=C(C)[C@@H](O)[C@H]5OC/C(=C\C=C\[C@@H]3C)[C@]54O)C[C@@H]2OC)O[C@@H](C)[C@@H]1O,,20.6 µM (active)
CC[C@H](C)CCCCC(=O)N[C@@H](CCN)C(=O)N[C@H](C(=O)N[C@@H](CCN)C(=O)N[C@H]1CCNC(=O)[C@H]([C@@H](C)O)NC(=O)[C@H](CCN)NC(=O)[C@H](CCN)NC(=O)[C@H](CC(C)C)NC(=O)[C@@H](CC(C)C)NC(=O)[C@H](CCN)NC1=O)[C@@H](C)O (X2-[Dab]T[Dab][Dab][Dab][dL]L[Dab][Dab]T; lactam 4-C),-11.4% (inactive),
O.O=C([O-])CC([S-])C(=O)[O-].[Au+].[Na+].[Na+] (configuration not stated),-7.82% (inactive),
CNC[C@@H]1CC[C@@H](N)[C@@H](O[C@H]2[C@H](O)[C@@H](O[C@H]3OC[C@](C)(O)[C@H](NC)[C@H]3O)[C@H](N)C[C@@H]2N)O1,-26.6% (inactive),
Cn1nnnc1SCC1=C(C(=O)O)N2C(=O)[C@@H](NC(=O)[C@H](OC=O)c3ccccc3)[C@H]2SC1,-7.31% (inactive),
CC(=O)N[C@@H](C=O)[C@H](O)[C@H](O)[C@@H](O)CO,5.53% (inactive) and 4.97% (inactive),
C[C@H](CSC(=O)c1ccccc1)C(=O)N1C[C@@H](Sc2ccccc2)C[C@H]1C(=O)O,-1.05% (inactive),
O=C1C(c2[nH]c3ccc(S(=O)(=O)O)cc3c2O)=Nc2ccc(S(=O)(=O)O)cc21,3.94% (inactive) and -6.29% (inactive),
